The first experiment deals with T1, Mitogen-activated protein kinase 13 (Homo sapiens) (UniProt O15264).
T1 sequence (whole entry): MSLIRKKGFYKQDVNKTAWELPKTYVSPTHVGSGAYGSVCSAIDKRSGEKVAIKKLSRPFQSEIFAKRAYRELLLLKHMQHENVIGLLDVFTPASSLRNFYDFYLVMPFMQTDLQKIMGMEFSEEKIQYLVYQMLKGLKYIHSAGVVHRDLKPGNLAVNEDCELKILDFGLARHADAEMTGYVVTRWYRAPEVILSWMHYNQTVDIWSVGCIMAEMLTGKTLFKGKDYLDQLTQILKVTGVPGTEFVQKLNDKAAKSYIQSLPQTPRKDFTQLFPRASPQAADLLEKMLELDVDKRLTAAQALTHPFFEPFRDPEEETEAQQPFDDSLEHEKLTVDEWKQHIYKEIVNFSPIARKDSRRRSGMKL
To be noted: at 1 µM.
With `CN1CCN(C(=O)c2ccc(NC(=O)Nc3ccc(N(C)c4ccnc(Nc5ccc(CS(C)(=O)=O)cc5)n4)cc3)cc2)CC1`, the inhibition worked out at 1.91%.

Regarding `Oc1cccc(-c2nc(-c3ccccc3)[nH]c2-c2ccncc2)c1`, the inhibition is 3.86%.

On to `COc1cccc(-n2ncc3c(N/N=C/c4ccc(C)cc4)ncnc32)c1`, for which the inhibition was 6.26%.

Consider `CN(C)CCCn1c(-c2nonc2N)nc2cnccc21`, for which the inhibition was 4.99%.

`NS(=O)(=O)c1cccc(-c2cc3ccncc3cc2OCc2ccccc2)c1`: the inhibition worked out at 5.95%.

Take `O=C1Nc2ccccc2/C1=C/Nc1ccc2[nH]c(=O)[nH]c2c1`: the inhibition stood at 4.97%.

Take `Cc1ccc(C(=O)NC2CC2)cc1-c1ccc2[nH]ncc2c1`: the inhibition was -5.34%.

In the case of `N#Cc1c(NC(=O)c2ccccc2F)sc2c1CCCC2`, the inhibition was -2.71%.

Regarding `COC(=O)c1ccc2c(c1)C(=Cc1cc(Br)c(O)c(Br)c1)C(=O)N2`, the inhibition is 5.81%.

Regarding `NS(=O)(=O)c1ccc(N/N=C2\C(=O)Nc3ccc(Cl)cc32)cc1`, the inhibition turned out to be 3.33%.

Regarding `O=C(Nc1ccc(Oc2ccc3[nH]c(NC(=O)c4ccco4)nc3c2)cc1)Nc1cc(C(F)(F)F)ccc1F`, the inhibition was found to be 1.53%.

On to `CS(=O)(=O)Nc1cccc(-c2ccc3c(NC(=O)C4CC4)n[nH]c3c2)c1`, for which the inhibition was 1.02%.

With `c1ccc(Nc2ncc(-c3ccccc3)o2)cc1`, the inhibition came to 4.65%.

Take `CC(C)c1ccc(Nc2nccc(-c3cnn4ncccc34)n2)cc1`: the inhibition came to 5.42%.

Turning to `CCS(=O)(=O)c1ccc(OC)c(Nc2ncc(-c3cccc(OC)c3)o2)c1`, the inhibition was 4.76%.

For the compound `N#Cc1cccc(Nc2nccc(-c3cnn4ncccc34)n2)c1`, the inhibition turned out to be 47.1%.

Turning to `COc1cc2ncnc(Nc3ccc4c(cnn4Cc4ccccc4)c3)c2cc1OC`, the inhibition was 2.74%.

As to `COc1cc2ncn(-c3cc(OCc4ccccc4S(C)(=O)=O)c(C#N)s3)c2cc1OC`, the inhibition was 3.85%.

Take `CN(c1ccc(NC(=O)Nc2ccc(OC(F)(F)F)cc2)cc1)c1ccnc(Nc2cccc(S(N)(=O)=O)c2)n1`: the inhibition amounted to 6.6%.

As to `ON=C1CCc2cc(-c3nc(C4CCNCC4)[nH]c3-c3ccncc3)ccc21`, the inhibition is 0.95%.

With `[O-][S+]1CCN(Cc2ccc(-c3ccc4ncnc(Nc5ccc(OCc6ccccc6)c(Cl)c5)c4c3)o2)CC1`, the inhibition amounted to 0.19%.

As for `NS(=O)(=O)c1ccc(NC=C2C(=O)Nc3ccc4ncsc4c32)cc1`, the inhibition was 9.03%.

Regarding `OCc1ccc(-c2nc(-c3ccccn3)c(-c3ccc4c(c3)OCO4)[nH]2)cc1`, the inhibition was 4.05%.

As for `COc1cc(Nc2nccc(-c3cnn4ncccc34)n2)cc(OC)c1`, the inhibition came to 12.1%.

With `Cc1ccc2c(-c3ccnc(Nc4ccc5c(c4)OCCO5)n3)c(-c3ccc(C(F)(F)F)cc3)nn2n1`, the inhibition is -1.27%.

Regarding `Nc1nccc(-c2c(-c3ccc(F)cc3)ncn2CCCN2CCOCC2)n1`, the inhibition amounted to 5.09%.

In the case of `COc1cccc(-n2nc(C)c3c(N/N=C(\C)c4ccncc4)ncnc32)c1`, the inhibition was -0.68%.

Regarding `Nc1nccc(-c2c(-c3ccc(F)cc3)nn3cc(C(F)(F)F)ccc23)n1`, the inhibition was -1.62%.

On to `COc1cc(/C=N/Nc2ncnc3c2cnn3C(C)C)ccc1O`, for which the inhibition amounted to 3.06%.

With `NC(=O)c1cccc(Nc2nccc(Nc3cccc(F)c3)n2)c1`, the inhibition was 0.02%.

Consider `COC(=O)Nc1nc2cc(Oc3ccc(NC(=O)Nc4cccc(Br)c4)cc3)ccc2[nH]1`, for which the inhibition was found to be 0.89%.

For the compound `NS(=O)(=O)c1ccc(Nc2cc(-c3cccc(O)c3)n[nH]2)cc1`, the inhibition came to 7.23%.

For the compound `Cc1ccc2c(-c3ccnc(Nc4cccc(C(F)(F)F)c4)n3)c(-c3ccccc3)nn2n1`, the inhibition came to 6.13%.

The target of a further experiment is T2, Mitogen-activated protein kinase 12 (Homo sapiens) (UniProt P53778).
T2 sequence (whole entry): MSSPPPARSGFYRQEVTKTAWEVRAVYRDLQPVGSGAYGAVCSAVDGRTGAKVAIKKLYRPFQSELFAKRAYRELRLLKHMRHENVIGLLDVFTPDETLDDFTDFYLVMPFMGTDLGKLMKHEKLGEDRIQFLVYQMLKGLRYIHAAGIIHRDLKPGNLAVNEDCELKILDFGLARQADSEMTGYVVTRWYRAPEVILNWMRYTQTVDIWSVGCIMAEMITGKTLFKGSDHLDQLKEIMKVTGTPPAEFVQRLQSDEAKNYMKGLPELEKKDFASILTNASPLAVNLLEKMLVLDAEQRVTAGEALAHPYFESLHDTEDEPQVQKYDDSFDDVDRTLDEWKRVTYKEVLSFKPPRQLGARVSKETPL
To be noted: at 0.1 µM.
As for `CN1CCN(C(=O)c2ccc(NC(=O)Nc3ccc(N(C)c4ccnc(Nc5ccc(CS(C)(=O)=O)cc5)n4)cc3)cc2)CC1`, the inhibition came out at 1.54%.

Consider `Oc1cccc(-c2nc(-c3ccccc3)[nH]c2-c2ccncc2)c1`, for which the inhibition was -0.21%.

`COc1cccc(-n2ncc3c(N/N=C/c4ccc(C)cc4)ncnc32)c1`: the inhibition is 3.81%.

On to `CN(C)CCCn1c(-c2nonc2N)nc2cnccc21`, for which the inhibition amounted to 3.33%.

`NS(=O)(=O)c1cccc(-c2cc3ccncc3cc2OCc2ccccc2)c1`: the inhibition was determined as 0.96%.

`O=C1Nc2ccccc2/C1=C/Nc1ccc2[nH]c(=O)[nH]c2c1`: the inhibition worked out at 0.57%.

Take `Cc1ccc(C(=O)NC2CC2)cc1-c1ccc2[nH]ncc2c1`: the inhibition is -3.26%.

For `N#Cc1c(NC(=O)c2ccccc2F)sc2c1CCCC2`, the inhibition was -1.2%.

With `COC(=O)c1ccc2c(c1)C(=Cc1cc(Br)c(O)c(Br)c1)C(=O)N2`, the inhibition turned out to be 4.05%.

For `NS(=O)(=O)c1ccc(N/N=C2\C(=O)Nc3ccc(Cl)cc32)cc1`, the inhibition was 0.26%.

`O=C(Nc1ccc(Oc2ccc3[nH]c(NC(=O)c4ccco4)nc3c2)cc1)Nc1cc(C(F)(F)F)ccc1F`: the inhibition was -4.43%.

For the compound `CS(=O)(=O)Nc1cccc(-c2ccc3c(NC(=O)C4CC4)n[nH]c3c2)c1`, the inhibition stood at 1.49%.

For `c1ccc(Nc2ncc(-c3ccccc3)o2)cc1`, the inhibition was 2.89%.

Turning to `CC(C)c1ccc(Nc2nccc(-c3cnn4ncccc34)n2)cc1`, the inhibition is -0.84%.

Take `CCS(=O)(=O)c1ccc(OC)c(Nc2ncc(-c3cccc(OC)c3)o2)c1`: the inhibition was -4.79%.

Regarding `N#Cc1cccc(Nc2nccc(-c3cnn4ncccc34)n2)c1`, the inhibition is 4.57%.

As for `COc1cc2ncnc(Nc3ccc4c(cnn4Cc4ccccc4)c3)c2cc1OC`, the inhibition came out at 2.87%.

For `COc1cc2ncn(-c3cc(OCc4ccccc4S(C)(=O)=O)c(C#N)s3)c2cc1OC`, the inhibition was found to be 0.36%.

For `CN(c1ccc(NC(=O)Nc2ccc(OC(F)(F)F)cc2)cc1)c1ccnc(Nc2cccc(S(N)(=O)=O)c2)n1`, the inhibition is 2.28%.

Take `ON=C1CCc2cc(-c3nc(C4CCNCC4)[nH]c3-c3ccncc3)ccc21`: the inhibition was found to be 1.31%.

Consider `[O-][S+]1CCN(Cc2ccc(-c3ccc4ncnc(Nc5ccc(OCc6ccccc6)c(Cl)c5)c4c3)o2)CC1`, for which the inhibition worked out at 0.47%.

`NS(=O)(=O)c1ccc(NC=C2C(=O)Nc3ccc4ncsc4c32)cc1`: the inhibition amounted to 1.56%.

With `OCc1ccc(-c2nc(-c3ccccn3)c(-c3ccc4c(c3)OCO4)[nH]2)cc1`, the inhibition was 0.63%.

Turning to `COc1cc(Nc2nccc(-c3cnn4ncccc34)n2)cc(OC)c1`, the inhibition is 1.04%.

As to `Cc1ccc2c(-c3ccnc(Nc4ccc5c(c4)OCCO5)n3)c(-c3ccc(C(F)(F)F)cc3)nn2n1`, the inhibition was determined as 0.73%.

Take `Nc1nccc(-c2c(-c3ccc(F)cc3)ncn2CCCN2CCOCC2)n1`: the inhibition was determined as 1.09%.

With `COc1cccc(-n2nc(C)c3c(N/N=C(\C)c4ccncc4)ncnc32)c1`, the inhibition was -0.13%.

`Nc1nccc(-c2c(-c3ccc(F)cc3)nn3cc(C(F)(F)F)ccc23)n1`: the inhibition is 1.12%.

As for `COc1cc(/C=N/Nc2ncnc3c2cnn3C(C)C)ccc1O`, the inhibition came to 1.85%.

On to `NC(=O)c1cccc(Nc2nccc(Nc3cccc(F)c3)n2)c1`, for which the inhibition was found to be 1.16%.

For the compound `COC(=O)Nc1nc2cc(Oc3ccc(NC(=O)Nc4cccc(Br)c4)cc3)ccc2[nH]1`, the inhibition stood at 2.07%.

Turning to `NS(=O)(=O)c1ccc(Nc2cc(-c3cccc(O)c3)n[nH]2)cc1`, the inhibition is 3.84%.

`Cc1ccc2c(-c3ccnc(Nc4cccc(C(F)(F)F)c4)n3)c(-c3ccccc3)nn2n1`: the inhibition turned out to be 3.8%.

A word on the inhibition: it is the change of the read-out against control, counted positive when it falls.

Source of the values: ChEMBL document CHEMBL1961873, “Compounds: GSK PKIS; Assays: Nanosyn kinase panel” (2012).
